Each sequence was assayed against POU1 (OCT1 POU domain);BOB1 (OBF1, OCA-B) (human;human, UniProt P14859;Q16633 260-458;1-256, |) (assay: EMSA-SELEX-seq; with BOB1 (ternary complex band); 20 mM Tris-HCl pH 7.6, 140 mM NaCl, 10% glycerol, 0.5 mM EDTA, 0.05% Triton X-100, 0.1 mg/mL BSA, 0.1 mg/mL poly(dI-dC), 5 mM DTT, room temperature, 20 min; high values mean tight binding). Settings: protein: recombinant;recombinant; copies: 1;1; dsDNA, one strand shown.
How it was run: (§1)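 Tagged POU-domain proteins were expressed in E. coli BL21, purified under denaturing conditions and renatured. Then 30 ng was mixed with 300 ng of a PCR-amplified double-stranded random 35-nt library, with or without 28 ng coactivator protein, in 20 μL Tris–HCl pH 7.6 binding buffer for 20 min at RT. Complex bands were cut from native 6% PAGE, eluted and PCR-amplified over four rounds, then Illumina-sequenced. Binding preference is the percentage of sequenced 8-mers matching a motif pattern.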

Sequence | binding signal
ATTGAAAT | 0.189 % of ANNNNAAN 8-mers
AATAAAAA | 0.125 % of ANNNNAAN 8-mers
ACTGAAAA | 0.0328 % of ANNNNAAN 8-mers
ATAGAAAT | 0.0878 % of ANNNNAAN 8-mers
AGACGAAT | 0.0418 % of ANNNNAAN 8-mers
ACTGGAAG | 0.0211 % of ANNNNAAN 8-mers
ACGCTAAA | 0.0281 % of ANNNNAAN 8-mers
AGACAAAT | 0.187 % of ANNNNAAN 8-mers
ACCGCAAT | 0.0199 % of ANNNNAAN 8-mers
AGTGCAAG | 0.0238 % of ANNNNAAN 8-mers
AGTCGAAC | 0.0199 % of ANNNNAAN 8-mers
AGGCTAAA | 0.0363 % of ANNNNAAN 8-mers
ATATAAAT | 0.108 % of ANNNNAAN 8-mers
ATGAGAAT | 0.0784 % of ANNNNAAN 8-mers
AGAGTAAA | 0.0605 % of ANNNNAAN 8-mers
ATTACAAC | 0.0258 % of ANNNNAAN 8-mers
AGCTAAAG | 0.0289 % of ANNNNAAN 8-mers
AATTCAAG | 0.0714 % of ANNNNAAN 8-mers
AAATTAAA | 0.213 % of ANNNNAAN 8-mers
AAATCAAG | 0.132 % of ANNNNAAN 8-mers

Sequence | binding signal
ATAATAAC | 0.0496 % of ANNNNAAN 8-mers
AGAATAAA | 0.0757 % of ANNNNAAN 8-mers
AACAAAAT | 0.14 % of ANNNNAAN 8-mers
ATCCCAAC | 0.0172 % of ANNNNAAN 8-mers
AGTCTAAC | 0.0199 % of ANNNNAAN 8-mers
ATGCCAAA | 0.0464 % of ANNNNAAN 8-mers
AGAGCAAT | 0.0332 % of ANNNNAAN 8-mers
ACTGAAAT | 0.0472 % of ANNNNAAN 8-mers
ACCCAAAA | 0.0246 % of ANNNNAAN 8-mers
ACTGGAAT | 0.0558 % of ANNNNAAN 8-mers
AGTCTAAT | 0.0761 % of ANNNNAAN 8-mers
AGAAGAAA | 0.055 % of ANNNNAAN 8-mers
AGAGTAAG | 0.039 % of ANNNNAAN 8-mers
AACGGAAT | 0.0601 % of ANNNNAAN 8-mers
ACAGAAAG | 0.0281 % of ANNNNAAN 8-mers
ACGAGAAT | 0.0347 % of ANNNNAAN 8-mers
AGGATAAC | 0.0293 % of ANNNNAAN 8-mers
AAATTAAT | 0.244 % of ANNNNAAN 8-mers
ATACGAAT | 0.0687 % of ANNNNAAN 8-mers

These sequences were tested against T1, POU2 (OCT2 POU domain);BOB1 (OBF1, OCA-B) (human;human, UniProt P09086;Q16633 175-386;1-256, |) in the same assay as above. Settings: protein: recombinant;recombinant; copies: 1;1; dsDNA, one strand shown.
T1 sequence 1: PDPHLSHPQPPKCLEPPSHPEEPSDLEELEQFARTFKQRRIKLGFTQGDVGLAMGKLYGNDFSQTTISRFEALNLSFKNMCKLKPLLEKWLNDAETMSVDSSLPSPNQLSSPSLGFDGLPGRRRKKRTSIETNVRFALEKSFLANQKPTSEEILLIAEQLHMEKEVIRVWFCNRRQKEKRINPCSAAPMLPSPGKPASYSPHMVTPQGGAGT
T1 sequence 2: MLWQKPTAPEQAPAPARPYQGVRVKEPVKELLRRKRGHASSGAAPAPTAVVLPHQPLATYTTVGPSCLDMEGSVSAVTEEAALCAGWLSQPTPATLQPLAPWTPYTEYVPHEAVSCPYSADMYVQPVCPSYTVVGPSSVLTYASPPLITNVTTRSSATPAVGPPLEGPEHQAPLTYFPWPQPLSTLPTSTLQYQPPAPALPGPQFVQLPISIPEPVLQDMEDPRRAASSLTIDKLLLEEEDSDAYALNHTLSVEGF
How it was run: as §1

Sequence | binding signal
ATTGAAAT | 0.137 % of ANNNNAAN 8-mers
AATAAAAA | 0.0958 % of ANNNNAAN 8-mers
ACTGAAAA | 0.0363 % of ANNNNAAN 8-mers
ATAGAAAT | 0.0892 % of ANNNNAAN 8-mers
AGACGAAT | 0.0479 % of ANNNNAAN 8-mers
ACTGGAAG | 0.0314 % of ANNNNAAN 8-mers
ACGCTAAA | 0.0322 % of ANNNNAAN 8-mers
AGACAAAT | 0.105 % of ANNNNAAN 8-mers
ACCGCAAT | 0.0264 % of ANNNNAAN 8-mers
AGTGCAAG | 0.0264 % of ANNNNAAN 8-mers
AGTCGAAC | 0.0239 % of ANNNNAAN 8-mers
AGGCTAAA | 0.0454 % of ANNNNAAN 8-mers
ATATAAAT | 0.116 % of ANNNNAAN 8-mers
ATGAGAAT | 0.106 % of ANNNNAAN 8-mers
AGAGTAAA | 0.0512 % of ANNNNAAN 8-mers
ATTACAAC | 0.0223 % of ANNNNAAN 8-mers
AGCTAAAG | 0.0256 % of ANNNNAAN 8-mers
AATTCAAG | 0.0817 % of ANNNNAAN 8-mers
AAATTAAA | 0.217 % of ANNNNAAN 8-mers
AAATCAAG | 0.128 % of ANNNNAAN 8-mers

Sequence | binding signal
ATAATAAC | 0.0603 % of ANNNNAAN 8-mers
AGAATAAA | 0.0892 % of ANNNNAAN 8-mers
AACAAAAT | 0.0982 % of ANNNNAAN 8-mers
ATCCCAAC | 0.014 % of ANNNNAAN 8-mers
AGTCTAAC | 0.0231 % of ANNNNAAN 8-mers
ATGCCAAA | 0.0438 % of ANNNNAAN 8-mers
AGAGCAAT | 0.0363 % of ANNNNAAN 8-mers
ACTGAAAT | 0.0495 % of ANNNNAAN 8-mers
ACCCAAAA | 0.0206 % of ANNNNAAN 8-mers
ACTGGAAT | 0.0817 % of ANNNNAAN 8-mers
AGTCTAAT | 0.0958 % of ANNNNAAN 8-mers
AGAAGAAA | 0.0471 % of ANNNNAAN 8-mers
AGAGTAAG | 0.0297 % of ANNNNAAN 8-mers
AACGGAAT | 0.0627 % of ANNNNAAN 8-mers
ACAGAAAG | 0.0239 % of ANNNNAAN 8-mers
ACGAGAAT | 0.0553 % of ANNNNAAN 8-mers
AGGATAAC | 0.0355 % of ANNNNAAN 8-mers
AAATTAAT | 0.287 % of ANNNNAAN 8-mers
ATACGAAT | 0.0759 % of ANNNNAAN 8-mers
